In this assay the target is Lutropin-choriogonadotropic hormone receptor (Homo sapiens) (UniProt P22888). Description: Counterscreen for Agonists of Thyroid Stimulating Hormone Receptor: HTRF Activity in a Luteinizing Hormone Receptor Cell Line. The following applies: HEK293-LHR cells, cAMP HTRF ratio, 30 min; series mostly up to 91.7 µM. An excerpt: NIH Chemical Genomics Center [NCGC] NIH Molecular Libraries Screening Centers Network [MLSCN] MLSCN Grant: 1 X01 MH080680-01 PI Name: Dr. Marvin Gershengorn, NIH NCGC Assay Overview: Confirmation of Thyroid Stimulating Hormone Receptor Agonists TSH is an alpha/beta heterodimeric glycoprotein hormone secreted from the anterior pituitary gland which belongs to the glycoprotein hormone family. The actions of TSH are mediated by a seven-transmembrane receptor, which upon TSH binding couples preferentially to the G-alpha (s) protein (Gs), resulting in activation of adenylate cyclase and increase in cyclic adenosine 3', 5' monophosphate (cAMP). The TSH receptor (THSR) is mainly expressed in thyroid follicular cells and regulates their growth and function. […] In order to confirm specificity of the compounds to the TSHR, a confirmatory assay was conducted on a similar family member, the Luteinizing Hormone (LH) receptor, transfected into a HEK 293 cell line, using an orthogonal detection technology to measure cAMP stimulation: antibody-based Homogeneous Time Resolved Fluorescence (HTRF).
Chain of Lutropin-choriogonadotropic hormone receptor (Homo sapiens) (P22888 whole entry, looked up): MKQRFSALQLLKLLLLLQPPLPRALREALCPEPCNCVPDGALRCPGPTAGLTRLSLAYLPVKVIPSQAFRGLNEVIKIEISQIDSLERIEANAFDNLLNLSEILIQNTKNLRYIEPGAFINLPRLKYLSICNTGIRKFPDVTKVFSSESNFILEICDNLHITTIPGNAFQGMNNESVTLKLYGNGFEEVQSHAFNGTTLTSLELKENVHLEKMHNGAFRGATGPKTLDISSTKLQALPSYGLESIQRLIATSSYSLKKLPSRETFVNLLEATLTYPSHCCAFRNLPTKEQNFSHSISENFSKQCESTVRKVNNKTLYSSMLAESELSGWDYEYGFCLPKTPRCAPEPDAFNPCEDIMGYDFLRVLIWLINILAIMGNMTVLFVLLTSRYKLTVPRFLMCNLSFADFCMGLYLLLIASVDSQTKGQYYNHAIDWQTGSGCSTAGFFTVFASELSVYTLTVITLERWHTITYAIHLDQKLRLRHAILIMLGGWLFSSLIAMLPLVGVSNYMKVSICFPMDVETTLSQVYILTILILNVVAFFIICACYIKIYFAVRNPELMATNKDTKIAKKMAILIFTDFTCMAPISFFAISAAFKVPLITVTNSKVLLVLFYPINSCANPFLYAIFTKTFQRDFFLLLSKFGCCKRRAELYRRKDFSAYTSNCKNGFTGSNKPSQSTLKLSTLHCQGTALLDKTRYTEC
NCGC Assay Protocol Summary: Homogeneous Time Resolved Fluorescence (HTRF) cAMP Assay. […] Plates were measured using the Envision plate reader (PerkinElmer, Boston, MA) with excitation at 330 nm and emissions of 615 nm and 660 nm. […]
A general note: Counterscreens check selectivity or assay interference.

Inconclusive results are not listed. Active and inactive are the calls of the source. Calls follow the shape of the dose curve; as a rule, active = well fitted curve in the direction sought with a large enough effect in the signal ratio; inconclusive = small, poorly fitted or top-dose-only effect, or effect the other way, or a change in a side signal; inactive = no such curve, though single readings can be large or run the other way; the % refers to the signal ratio.

On to `CCOC(=O)C1=C(N)Oc2c(c(=O)oc3ccccc23)C12C(=O)N(C)c1ccccc12` (configuration not stated), for which the outcome was inactive.
As to `C=CCN1C(=O)C2(C(C(=O)OC)=C(N)Oc3c2c(=O)oc2ccccc32)c2ccccc21` (configuration not stated), the outcome was inactive.

(Values after PubChem BioAssay AID1402 (National Center for Advancing Translational Sciences (NCATS), 2008).)
